Test results from the supplement of paper PMC3545927.
The other results are listed elsewhere or left out. How many sequences the whole screen found active is unknown.

Biological target: furin, P09958
Assay: furin cleavage Z-score vs untreated control; higher = more cleavage, active = 3.5 or more, inactive = 1 or less, 8 variable residues between constant flanks
Method in brief: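 To give the cleavage Z-score, log read counts were set against furin-free reactions, lowess-adjusted and scaled by median absolute deviation. These counts came from PCR adapter-tagged, sequenced DNA released when purified furin cut 8-mer peptides fused to a cDNA oligonucleotide and held on magnetic beads by their N-terminus. Digests were 0.01 ml, 1:10 enzyme:substrate, in 50 mM HEPES pH 7.5 with CaCl2 and NaCl, for 7.5, 15 or 30 min.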

Chain of furin, P09958 (P09958 whole entry): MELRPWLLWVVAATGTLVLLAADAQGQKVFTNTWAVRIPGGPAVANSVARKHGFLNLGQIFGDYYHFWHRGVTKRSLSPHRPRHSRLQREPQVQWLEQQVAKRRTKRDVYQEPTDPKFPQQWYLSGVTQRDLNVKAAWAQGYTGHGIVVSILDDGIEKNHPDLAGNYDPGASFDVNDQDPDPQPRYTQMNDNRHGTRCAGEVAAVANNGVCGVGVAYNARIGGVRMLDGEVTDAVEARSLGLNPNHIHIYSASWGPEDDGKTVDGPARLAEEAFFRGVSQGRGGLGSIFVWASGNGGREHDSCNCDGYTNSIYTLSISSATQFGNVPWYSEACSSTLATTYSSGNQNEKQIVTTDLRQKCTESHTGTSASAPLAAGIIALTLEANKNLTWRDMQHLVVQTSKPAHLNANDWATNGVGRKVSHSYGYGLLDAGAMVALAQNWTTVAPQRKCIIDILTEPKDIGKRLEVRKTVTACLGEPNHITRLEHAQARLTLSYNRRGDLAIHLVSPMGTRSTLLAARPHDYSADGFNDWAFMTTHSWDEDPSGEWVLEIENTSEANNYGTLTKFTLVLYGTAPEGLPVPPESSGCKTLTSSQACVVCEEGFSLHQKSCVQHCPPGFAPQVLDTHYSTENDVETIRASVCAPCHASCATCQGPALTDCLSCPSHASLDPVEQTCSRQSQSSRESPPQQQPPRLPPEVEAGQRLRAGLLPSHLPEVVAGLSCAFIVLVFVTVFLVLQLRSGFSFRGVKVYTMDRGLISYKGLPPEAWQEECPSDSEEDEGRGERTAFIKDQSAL

Sequence | furin cleavage Z-score (7.5 min) | furin cleavage Z-score (15 min) | furin cleavage Z-score (30 min)
CATTPWSGSWAGNASASA [HC47] | -0.899 (inactive) | -0.0349 (inactive) | -1.02 (inactive)
CAVICCSMSYAGNASASA [HC2004] | -1.33 (inactive) | -0.628 (inactive) | 0.99 (inactive)
CANQVEGEVQAGNASASA [HC687] | -1.48 (inactive) | -0.19 (inactive) | -1.34 (inactive)
CAEKSRAKRQAGNASASA [FS-231] | 9.72 (active) | 8.1 (active) | 6.51 (active)
CARVPCHRPSAGNASASA [HC2313] | -0.0296 (inactive) | 0.363 (inactive) | -0.117 (inactive)
CAFRVRSRRWAGNASASA [FS-328] | 8.66 (active) | 9.61 (active) | 9.2 (active)
CAQKVRPRRWAGNASASA [FS-80] | 9.9 (active) | 11.7 (active) | 9.5 (active)
CAFRNRNQRIAGNASASA [FS-235] | -0.28 (inactive) | -1.55 (inactive) | 0.794 (inactive)
CARDVRSRRPAGNASASA [FS-1393] | 0.0934 (inactive) | 0.513 (inactive) | 0.621 (inactive)
CAQKDRARRPAGNASASA [FS-1605] | 0.51 (inactive) | -1.09 (inactive) | 0.363 (inactive)
CAKIKRSVSPAGNASASA [FS-2247] | 4.13 (active) | 3.63 (active) | 4.32 (active)
CAKAKRSVPPAGNASASA [FS-2540] | 9.65 (active) | 9.24 (active) | 7.46 (active)
CAGLKRSVSRAGNASASA [FS-2477] | -0.266 (inactive) | -1.67 (inactive) | 0.712 (inactive)
CAPLKRSVSLAGNASASA [FS-2876] | 0.317 (inactive) | 2.22 | 2.88
CALRKLGVPPAGNASASA [HC1615] | 0.313 (inactive) | 0.845 (inactive) | 0.629 (inactive)
CAPKSPPVPPAGNASASA [HC1320] | -0.644 (inactive) | 0.94 (inactive) | -0.0681 (inactive)
CAQNVQLINTAGNASASA [HC365] | -0.00687 (inactive) | 0.24 (inactive) | 0.289 (inactive)
CAEVPCHRPSAGNASASA [HC2312] | 0.893 (inactive) | 0.385 (inactive) | 0.669 (inactive)
CACTCGSSDLAGNASASA [HC722] | -1.16 (inactive) | -3.51 (inactive) | -0.486 (inactive)
CAHAYRHRRLAGNASASA [FS-1531] | 0.687 (inactive) | 2.16 | 3.53 (active)
CAALCRHRRLAGNASASA [FS-154] | 4.73 (active) | 5.6 (active) | 6.55 (active)
CAHAYRPGRRAGNASASA [FS-247] | -0.291 (inactive) | -0.643 (inactive) | 1.65

Sequence | furin cleavage Z-score (7.5 min) | furin cleavage Z-score (15 min) | furin cleavage Z-score (30 min)
CAGIMHTRCHAGNASASA [HC1172] | 1.75 | 2.22 | 0.438 (inactive)
CARASRNKRPAGNASASA [FS-1559] | 0.256 (inactive) | -0.194 (inactive) | 0.132 (inactive)
CARASRAKRRAGNASASA [FS-1477] | 11.9 (active) | 12.4 (active) | 8.04 (active)
CARATRKIGIAGNASASA [FS-2132] | -0.496 (inactive) | -1.56 (inactive) | -0.101 (inactive)
CACPRRAKRRAGNASASA [FS-119] | 4.82 (active) | 4.82 (active) | 5.05 (active)
CARASRGGGGAGNASASA [FS-2891] | -0.8 (inactive) | -0.464 (inactive) | -0.232 (inactive)
CARASRSIRIAGNASASA [FS-2893] | 3.6 (active) | 6.75 (active) | 7.27 (active)
CAEVPCHKPSAGNASASA [HC2374] | 0.115 (inactive) | 1 | -0.202 (inactive)
CADFMEECSQAGNASASA [HC1807] | 0.00727 (inactive) | -0.301 (inactive) | -1.48 (inactive)
CAMCAVHPTLAGNASASA [HC599] | -1.6 (inactive) | -0.0857 (inactive) | -0.861 (inactive)
CAFYGKAIPLAGNASASA [HC848] | 0.497 (inactive) | -0.506 (inactive) | -2.2 (inactive)
CANNARAARSAGNASASA [FS-1547] | 5.1 (active) | 5 (active) | 5.02 (active)
CANILRKARSAGNASASA [FS-366] | 9.27 (active) | 9.75 (active) | 7.85 (active)
CATLLRAARSAGNASASA [FS-1659] | 4.67 (active) | 4.38 (active) | 3.86 (active)
CALWARMILMAGNASASA [HC1580] | -0.179 (inactive) | -0.799 (inactive) | -1.16 (inactive)
CATWLKAKLMAGNASASA [HC1157] | 3.1 | 1.6 | 3.5 (active)
CATCGFADLMAGNASASA [HC224] | -0.244 (inactive) | -0.821 (inactive) | -0.0608 (inactive)
CATTPCSGQWAGNASASA [HC1922] | -0.163 (inactive) | -0.899 (inactive) | -0.665 (inactive)
CAVYTFYGMWAGNASASA [HC554] | -0.934 (inactive) | -0.697 (inactive) | -0.425 (inactive)
CASTPCSWHLAGNASASA [HC2528] | 1.37 | 0.165 (inactive) | -0.0279 (inactive)
CASTPCSAQLAGNASASA [HC2562] | -1.59 (inactive) | 0.487 (inactive) | 0.259 (inactive)
CAEGEVPCHRAGNASASA [HC2456] | 1.8 | 1.4 | 0.687 (inactive)
